From PubChem BioAssay (NCI)
About 79,000 compounds went through this panel and 15% of them were active in at least one assay; those are over-represented in the sample as a whole. Activity calls are given as the source filed them. Cut-off read from the data, not from the text of the source: active = growth inhibition above about 70%; inactive = the rest.

Columns and labels:
[1] = NCI Yeast Anticancer Drug Screen. Data for the rad52 strain (AID 147);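 note: 0% = growth of vehicle-treated control cultures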; conditions: S. cerevisiae rad52 mutant growth inhibition, stronger effect = higher value
Method in brief: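 Growth of repair-deficient yeast cells was compared between compound-treated and vehicle-treated cultures to give percent inhibition.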

[2] = NCI Yeast Anticancer Drug Screen. Data for the wt1 strain (AID 149);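 note: 0% = growth of vehicle-treated wt1 cultures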; conditions: S. cerevisiae wt1 strain (SPY 50644) growth inhibition, stronger effect = higher value
Method in brief: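 Readout: yeast growth inhibition, normalised to vehicle controls, in the wt1 strain exposed to test compounds.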

[3] = NCI Yeast Anticancer Drug Screen. Data for the rad50EPP+ strain (AID 151);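 note: 0% = growth of vehicle-treated control cultures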; conditions: S. cerevisiae rad50 mutant strain, stronger effect = higher value
Method in brief: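 Measured: growth inhibition of rad50EPP+ yeast. Reference: vehicle-treated controls. Screen uses strains with defined genetic alterations in DNA damage repair or cell cycle control.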

[4] = NCI Yeast Anticancer Drug Screen. Data for the mgt1 strain (AID 153); conditions: S. cerevisiae mgt1 mutant growth inhibition, stronger effect = higher value
Method in brief: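 Compounds were applied to mgt1 mutant yeast, and growth was then compared against vehicle-treated control cultures to give percent inhibition.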

[5] = NCI Yeast Anticancer Drug Screen. Data for the rad50 strain (AID 155);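 note: 0% = growth of vehicle-only cultures of the same strain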; conditions: S. cerevisiae rad50 strain growth inhibition, stronger effect = higher value
Method in brief: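 Compounds were tested on a yeast strain with an engineered DNA damage repair alteration; the reported value is growth inhibition normalised to vehicle treatment.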

[6] = NCI Yeast Anticancer Drug Screen. Data for the mec2-1 strain (AID 157); conditions: S. cerevisiae mec2-1 strain, stronger effect = higher value
Method in brief: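 Compounds were applied to mec2-1 yeast cells. Their growth was then compared with that of vehicle-treated cultures to give growth inhibition.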

[7] = NCI Yeast Anticancer Drug Screen. Data for the rad14 strain (AID 159);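 note: 0% = growth of vehicle-treated control cultures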; conditions: S. cerevisiae rad14 strain growth inhibition, stronger effect = higher value
Method in brief: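 Compound-treated yeast with a defined DNA-repair lesion; growth inhibition normalised to vehicle-treated cultures.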

[8] = NCI Yeast Anticancer Drug Screen. Data for the sgs1 mgt1 strain (AID 161);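 note: 0% = growth of cultures given vehicle only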; conditions: S. cerevisiae sgs1 mgt1 strain, stronger effect = higher value
Method in brief: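 This yeast growth screen uses a strain with defined DNA-repair lesions; compound-treated growth is compared with vehicle-treated growth.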

[9] = NCI Yeast Anticancer Drug Screen. Data for the CLN2oe strain (AID 163);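 note: 0% = growth of vehicle-only control cultures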; conditions: S. cerevisiae CLN2oe strain, stronger effect = higher value
Method in brief: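 Cells of an engineered yeast line with disturbed cell-cycle regulation are treated with compound. Inhibition of growth is then calculated relative to the vehicle-treated reference.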

[10] = NCI Yeast Anticancer Drug Screen. Data for the cln2 rad14 strain (AID 165);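 note: 0% = growth equal to vehicle treated cultures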; conditions: S. cerevisiae cln2 rad14 strain, stronger effect = higher value
Method in brief: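 Strain: cln2 rad14 yeast, altered in cell cycle control and DNA damage repair. Read-out: growth inhibition vs vehicle.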

[11] = NCI Yeast Anticancer Drug Screen. Data for the bub3 strain (AID 167); conditions: S. cerevisiae bub3 mutant strain, stronger effect = higher value
Method in brief: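 Growth of a checkpoint-deficient yeast mutant is measured after compound exposure. Values represent inhibition relative to vehicle.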

[12] = NCI Yeast Anticancer Drug Screen. Data for the wt2 strain (AID 169);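 note: 0% = growth of vehicle-treated yeast cultures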; conditions: S. cerevisiae wt2 strain growth inhibition, stronger effect = higher value
Method in brief: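 Growth of compound-treated yeast is measured and expressed as inhibition relative to vehicle-only controls.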

[13] = NCI Yeast Anticancer Drug Screen. Data for the mlh1 strain (AID 171);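 note: 0% = growth of vehicle-treated control cultures of the same strain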; conditions: S. cerevisiae mlh1 strain growth inhibition, stronger effect = higher value
Method in brief: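 Test agents were incubated with yeast bearing a defined DNA damage repair or cell cycle control alteration; values are growth inhibition normalised to vehicle-treated cultures.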

[14] = NCI Yeast Anticancer Drug Screen. Data for the sgs1 strain (AID 173);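 note: 0% = growth of vehicle-only control cultures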; conditions: S. cerevisiae sgs1 mutant, stronger effect = higher value
Method in brief: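 Strain with an altered DNA repair or cell cycle pathway exposed to compound. Growth then measured. Value = inhibition versus vehicle control.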

[15] = NCI Yeast Anticancer Drug Screen. Data for the mlh1 rad18 strain (AID 175); conditions: S. cerevisiae mlh1 rad18 strain growth inhibition, stronger effect = higher value
Method in brief: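 A repair-deficient yeast strain is exposed to test compound, and growth is scored relative to vehicle-treated controls.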

[16] = NCI Yeast Anticancer Drug Screen. Data for the rad18 strain (AID 177); conditions: S. cerevisiae rad18 mutant growth inhibition, stronger effect = higher value
Method in brief: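 DNA-repair-defective yeast; compound treatment; growth inhibition scored against vehicle.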

[17] = at 5.0 µM (retest, dose inferred, filed as 0.5)
[18] = at 50.0 µM (retest, dose inferred, filed as 5.0)

Measured: growth inhibition

OCC1OC(OCC(O)C(O)C(O)C(/C=N/Nc2ccccc2)=N/Nc2ccccc2)C(O)C(O)C1O (stereo not drawn)
inactive: [1]; at 1.2 µM 2% | [1]; at 3.7 µM 9% | [1]; at 11.0 µM 16% | [1]; at 33.0 µM 18% | [1]; at 100.0 µM 45% | [2]; at 1.2 µM 4% | [2]; at 3.7 µM 17% | [2]; at 11.0 µM 21% | [2]; at 33.0 µM 24% | [2]; at 100.0 µM 28% | [3]; at 1.2 µM 9% | [3]; at 3.7 µM 30% | [3]; at 11.0 µM 38% | [3]; at 33.0 µM 40% | [3]; at 100.0 µM 37% | [4]; at 1.2 µM 3% | [4]; at 3.7 µM 12% | [4]; at 11.0 µM 11% | [4]; at 33.0 µM 11% | [4]; at 100.0 µM 5% | [5]; at 1.2 µM -5% | [5]; at 3.7 µM 13% | [5]; [17] 15% | [5]; at 11.0 µM 29% | [5]; at 33.0 µM 32% | [5]; [18] 22% | [5]; at 100.0 µM 55% | [6]; at 1.2 µM -2% | [6]; at 3.7 µM 16% | [6]; [17] 1% | [6]; at 11.0 µM 20% | [6]; at 33.0 µM 31% | [6]; [18] 13% | [6]; at 100.0 µM 68% | [7]; at 1.2 µM -1% | [7]; at 3.7 µM 1% | [7]; at 11.0 µM 4% | [7]; at 33.0 µM 9% | [7]; at 100.0 µM 28% | [8]; [17] 7% | [8]; [18] -2% | [9]; at 1.2 µM 4% | [9]; at 3.7 µM 8% | [9]; at 11.0 µM 10% | [9]; at 33.0 µM 9% | [9]; at 100.0 µM 40% | [10]; [17] 7% | [10]; [18] -1% | [11]; at 1.2 µM 2% | [11]; at 3.7 µM 9% | [11]; [17] 12% | [11]; at 11.0 µM 10% | [11]; at 33.0 µM 12% | [11]; [18] 41% | [11]; at 100.0 µM 47% | [12]; at 1.2 µM 1% | [12]; at 3.7 µM 7% | [12]; at 11.0 µM 20% | [12]; at 33.0 µM 17% | [12]; at 100.0 µM 17% | [13]; at 1.2 µM -2% | [13]; at 3.7 µM 4% | [13]; at 11.0 µM 8% | [13]; at 33.0 µM 11% | [13]; at 100.0 µM 30% | [14]; at 1.2 µM 3% | [14]; at 3.7 µM 13% | [14]; at 11.0 µM 16% | [14]; at 33.0 µM 19% | [14]; at 100.0 µM 35% | [15]; [17] 18% | [15]; [18] 31% | [16]; at 1.2 µM 7% | [16]; at 3.7 µM 25% | [16]; at 11.0 µM 30% | [16]; at 33.0 µM 39%
active: [5]; at 50.0 µM 99.2% | [6]; at 50.0 µM 99.5% | [8]; at 50.0 µM 93.3% | [10]; at 50.0 µM 99.3% | [11]; at 50.0 µM 99.2% | [15]; at 50.0 µM 99.4% | [16]; at 100.0 µM 81%

CCOC(=O)c1cc([N+](=O)[O-])cc([N+](=O)[O-])c1Sc1ncnc2nc[nH]c12
active: [1]; at 100.0 µM 95% | [2]; at 100.0 µM 97% | [3]; at 100.0 µM 82% | [4]; at 33.0 µM 83% | [4]; at 100.0 µM 98% | [5]; [18] 75% | [5]; at 100.0 µM 96% | [6]; at 100.0 µM 97% | [7]; at 100.0 µM 97% | [8]; [18] 75% | [9]; at 100.0 µM 97% | [10]; at 50.0 µM 77.2% | [11]; at 33.0 µM 70% | [11]; [18] 70% | [11]; at 100.0 µM 96%
inactive: [1]; at 1.2 µM 13% | [1]; at 3.7 µM 2% | [1]; at 11.0 µM 11% | [1]; at 33.0 µM 62% | [2]; at 1.2 µM -29% | [2]; at 3.7 µM -44% | [2]; at 11.0 µM -32% | [2]; at 33.0 µM 50% | [3]; at 1.2 µM -6% | [3]; at 3.7 µM -11% | [3]; at 11.0 µM 13% | [3]; at 33.0 µM 62% | [4]; at 1.2 µM -17% | [4]; at 3.7 µM -18% | [4]; at 11.0 µM -8% | [5]; at 1.2 µM -15% | [5]; at 3.7 µM -15% | [5]; [17] 36% | [5]; at 11.0 µM 1% | [5]; at 33.0 µM 68% | [5]; at 50.0 µM 36% | [6]; at 1.2 µM -33% | [6]; at 3.7 µM -28% | [6]; [17] 22% | [6]; at 11.0 µM -2% | [6]; at 33.0 µM 65% | [6]; [18] 69% | [6]; at 50.0 µM 60% | [7]; at 1.2 µM -30% | [7]; at 3.7 µM -21% | [7]; at 11.0 µM -9% | [7]; at 33.0 µM 66% | [8]; [17] 52% | [8]; at 50.0 µM 62% | [9]; at 1.2 µM -19% | [9]; at 3.7 µM -33% | [9]; at 11.0 µM -23% | [9]; at 33.0 µM 54% | [10]; [17] 5% | [10]; [18] -16% | [11]; at 1.2 µM -26% | [11]; at 3.7 µM -12% | [11]; [17] 38% | [11]; at 11.0 µM -11% | [11]; at 50.0 µM 59.5%
